The list is not random: actives were taken first. Their share in the collection is about 0.56%.
Bcl-XL Bim block: inhibitors of Bim-Bcl-XL binding, primary screen, biochemical, multiplexed, bead flow cytometry, human Bcl-XL. Bim peptide-Bcl-XL binding, fluorescence. inhibition, % at 10 µM. 190,000 compounds, 0.04% hits
Target sequence (Q07817 whole entry, looked up): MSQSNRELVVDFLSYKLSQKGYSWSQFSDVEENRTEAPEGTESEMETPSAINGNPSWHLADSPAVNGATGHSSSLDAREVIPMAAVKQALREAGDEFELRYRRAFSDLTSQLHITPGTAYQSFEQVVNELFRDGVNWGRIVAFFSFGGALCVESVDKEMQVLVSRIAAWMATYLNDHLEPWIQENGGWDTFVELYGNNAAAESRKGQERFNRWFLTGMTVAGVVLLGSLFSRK
Bcl-B Bim block: inhibitors of Bim-Bcl-B binding, primary screen, biochemical, multiplexed, human Bcl-2 family. Bcl-2-like protein 10 (Homo sapiens), Q9HD36. bead-based flow cytometry, Bim peptide-Bcl-B binding. inhibition, % at 10 µM. 190,000 compounds, 0.073% hits. AID 951, 2007;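 also: 0% = tracer peptide without compound and 100% = reference inhibitor peptide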
Arbovirus inh: antivirals against arbovirus infection, primary screen, cell-based, full library, 10K replicate subset | arbovirus infection cell-based antiviral screen | inhibition, % at 10 µM | 200,000 compounds, 0.37% hits; in the data active = inhibition above about 30%
Bim-Bcl-W: inhibitors of Bim binding to Bcl-W, primary screen, biochemical, multiplexed, bead-based flow cytometry | Bim peptide-Bcl-W binding | AID 952, 2007 | inhibition, % at 10 µM | 190,000 compounds, 0.02% hits;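 also: 0% = bound tracer without compound and 100% = peptide blocker; higher means less fluorescent Bim peptide bound to Bcl-W beads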
Bfl-1 Bim block: inhibitors of Bim binding to Bfl-1, primary screen, biochemical, multiplexed, bead-based flow cytometry | Bim-Bfl-1 binding inhibition | Bcl-2-related protein A1 (Homo sapiens), Q16548 | 190,000 compounds, 0.12% hits | inhibition, % at 10 µM;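 also: 0% = wells without compound plus tracer and 100% = blocker peptide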
Target sequence (Q16548 whole entry, looked up): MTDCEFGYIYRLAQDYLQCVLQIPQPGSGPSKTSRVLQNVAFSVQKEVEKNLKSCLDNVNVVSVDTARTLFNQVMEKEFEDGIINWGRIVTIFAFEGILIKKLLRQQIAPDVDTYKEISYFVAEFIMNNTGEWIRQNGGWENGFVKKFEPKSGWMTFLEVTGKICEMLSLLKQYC
Bcl-2 Bim block: inhibitors of Bim-Bcl-2 binding, primary screen, biochemical, multiplexed, human Bcl-2 family; Apoptosis regulator Bcl-2 (Homo sapiens), P10415; Bead-based flow cytometry, Bim peptide-Bcl-2 binding; inhibition, % at 10 µM; 190,000 compounds, 0.06% hits; in the data active = inhibition above about 40%;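 also: 0% = no compound wells with probe peptide and 100% = reference peptide inhibitor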
Target sequence (P10415 whole entry, looked up): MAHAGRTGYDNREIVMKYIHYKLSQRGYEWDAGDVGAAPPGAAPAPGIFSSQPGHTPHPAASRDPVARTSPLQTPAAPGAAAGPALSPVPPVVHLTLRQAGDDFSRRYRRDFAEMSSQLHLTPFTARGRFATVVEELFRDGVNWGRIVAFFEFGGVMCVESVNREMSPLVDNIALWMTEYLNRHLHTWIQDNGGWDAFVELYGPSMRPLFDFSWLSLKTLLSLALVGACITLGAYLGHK
* hit, by the source's call. Rule as the data show it, unless noted: active = inhibition above about 40%.

SMILES | Bcl-XL Bim block | Bcl-B Bim block | Arbovirus inh | Bim-Bcl-W | Bfl-1 Bim block | Bcl-2 Bim block
NC(=O)/C(=N\OC(=O)c1ccco1)c1nc(-c2ccc(Br)cc2)cs1 | 0.0 | 1.0 | 44.3* | -2.0 | -9.0 | 2.0
Cc1ccc(S(=O)(=O)Oc2ccc(C)cc2/C=N/N=C2\NC(=O)C(C)S2)cc1 (configuration not stated) | -7.0 | -1.0 | 30.3* | -8.0 | -3.0 | -2.0
CCOc1ccc(S(=O)(=O)N2CCN(c3ccccc3OC)CC2)c2cccnc12 | -21.0 | -10.0 | 34.5* | -2.0 | -11.0 | -9.0
CCc1nnc(NS(=O)(=O)c2ccc(NC(=O)c3ccc(Cl)cc3)cc2)s1 | -2.0 | -3.0 | 0.8 | 0.0 | -6.0 | -5.0
COc1ccc(OC)c(N(CC(=O)N2CCN(c3cc(Cl)ccc3C)CC2)S(C)(=O)=O)c1 | -12.0 | -4.0 | 40.9* | 0.0 | -5.0 | -6.0
CC[n+]1c(/C=C/C=C/N(C(C)=O)c2ccccc2)sc2cc(OC)ccc21 | 0.0 | 16.0 | -23.9 | 7.0 | 8.0 | -1.0
CCC(=O)NC(=S)Nc1cc(C(=O)O)ccc1OC | -3.0 | -3.0 | -1.5 | 0.0 | -1.0 | -2.0
Cc1ccc(C(=O)Nc2ccc(C(=O)N3CCCCC3)cc2)cc1 | 0.0 | 0.0 | -3.7 | 0.0 | -1.0 | -1.0
CCOC(=O)Cc1c(Sc2ccccc2)c2cc(C)ccc2n1C | -7.0 | -4.0 | 26.2 | -6.0 | -4.0 | -7.0
CCOC(=O)C(NC(=O)c1ccccc1)(OCc1ccc(F)cc1)C(F)(F)F (configuration not stated) | 0.0 | 1.0 | 2.0 | 0.0 | -7.0 | -5.0
O=C(NNC(=S)NC1CCCCC1)c1ccc(Cl)s1 | -1.0 | -17.0 | 38.3* | 1.0 | 5.0 | 0.0
O=C(N/N=C/c1c(O)n(-c2ccccc2Cl)c(=O)c2ccccc12)c1cccnc1 | -2.0 | 0.0 | 35.9* | 1.0 | -3.0 | -1.0
CCOc1cc(/C=C(\C#N)C(=O)NCc2cccnc2)ccc1O | -6.0 | -2.0 | 4.1 | 0.0 | -2.0 | 0.0
O=C(O)CSc1nc(-c2ccc(Cl)cc2)nc2c1oc1ccccc12 | -2.0 | -3.0 | 34.8* | -5.0 | 0.0 | -2.0
COc1ccc(/C=C/c2nc(-c3ccccc3O)n[nH]2)cc1OC | -5.0 | -4.0 | 30.2* | -4.0 | -6.0 | -8.0
CCOC(=O)Cc1cc(=O)[nH]c(Nc2nc3ccccc3o2)n1 | -1.0 | -3.0 | -14.8 | -1.0 | -6.0 | -3.0
Oc1ccccc1C1CC(c2cccs2)=NC(c2cccc(Br)c2)N1 (configuration not stated) | -3.0 | -1.0 | 0.2 | 2.0 | -3.0 | 1.0
CCOC(=O)C1=C(C)Nc2ncnn2C1c1ccccc1F (configuration not stated) | -3.0 | -8.0 | -0.5 | 0.0 | -8.0 | -6.0
Cc1ccccc1N1C(=O)C(Oc2ccc(Cl)cc2)C1CNCCCOC(C)C (configuration not stated) | -5.0 | -3.0 | 11.2 | -3.0 | -2.0 | -3.0
COc1ccc(/C=N/NC(=O)CCSc2nc3ccccc3s2)cc1 | -13.0 | -13.0 | -8.0 | -9.0 | -11.0 | -4.0
COc1cc(/C=C2\SC(=O)N(c3cccc(Cl)c3)C2=O)cc([N+](=O)[O-])c1O | 0.0 | 4.0 | 13.7 | 1.0 | 7.0 | 2.0
O=C(c1cc(-c2cccnc2)nc2ccc(Br)cc12)N1CCN(c2ncccn2)CC1 | -4.0 | -7.0 | 21.6 | 2.0 | -8.0 | -5.0
Nc1c(-c2ccccc2)c(CSc2nc3ccccc3[nH]2)nn1-c1cccc(Cl)c1 | -3.0 | -4.0 | 34.4* | 0.0 | 2.0 | 3.0
Cc1cc(SCC(=O)c2cccs2)nc2ccccc12 | -8.0 | -11.0 | 6.7 | -7.0 | -3.0 | -5.0
COCCCNCC1C(Oc2ccc(Cl)cc2)C(=O)N1c1ccccc1C (configuration not stated) | -3.0 | -5.0 | 49.0* | -1.0 | 0.0 | -1.0
SMILES | Bcl-XL Bim block | Bcl-B Bim block | Arbovirus inh | Bim-Bcl-W | Bfl-1 Bim block | Bcl-2 Bim block
Cc1ccccc1-c1nnc(NC(=O)c2cc3ccccc3oc2=O)s1 | -4.0 | 0.0 | -3.9 | 0.0 | -1.0 | -2.0
CC(C)[C@H](NC(N)=O)C(=O)Nc1cccc(S(=O)(=O)N2CCOCC2)c1 | -4.0 | -6.0 | 1.4 | 2.0 | 0.0 | -1.0
C1=CC2c3ccccc3NC(c3ccncc3)C2C1 (configuration not stated) | 8.0 | 9.0 | -8.2 | 14.0 | 55.0* | 18.0
Fc1ccc(Br)cc1C1C=C(c2ccc(Br)cc2)Nc2ncnn21 (configuration not stated) | 0.0 | -8.0 | 70.8* | 0.0 | -8.0 | -7.0
O=C(O)c1cccc(NC2=C(Cl)C(=O)c3ccccc3C2=O)c1 | -5.0 | -48.0 | -39.3 | 18.0 | 60.0* | 11.0
COCCN1C(=O)/C(=C/c2ccc(Oc3ccc([N+](=O)[O-])cn3)c(OC)c2)SC1=Nc1ccccc1 | -4.0 | -2.0 | 32.2* | 0.0 | -3.0 | -4.0
Cc1ccc(S(=O)(=O)N2CCN(c3ccnc4cc(Cl)ccc34)CC2)cc1 | 0.0 | -5.0 | 15.1 | -4.0 | -5.0 | -4.0
Cc1[nH]c2ccccc2c1C(=O)COC(=O)c1c(-c2c(F)cccc2Cl)noc1C | 41.0* | 21.0 | -25.4 | 29.0 | 43.0* | 28.0
Cc1ccc(OCCSCc2nnc(NC(=O)Nc3cccc(Cl)c3)s2)cc1 | -11.0 | -9.0 | 38.0* | -7.0 | -2.0 | -3.0
CC1C=CCC2C(=O)N(c3ccc(OC(=O)c4cccs4)cc3)C(=O)C12 (configuration not stated) | 3.0 | 70.0* | 10.8 | -6.0 | 55.0* | 79.0*
Cc1sc(NC(=O)Cn2cnnn2)nc1-c1ccc(Cl)cc1 | 20.0 | 67.0* | 17.9 | 7.0 | 53.0* | 84.0*
CCc1nnc(NS(=O)(=O)c2ccc(N/C=C\C(=O)c3ccc4ccccc4c3)cc2)s1 | -1.0 | 2.0 | 34.2* | 0.0 | 3.0 | 4.0
Cc1[nH]c2ccccc2c1C(=O)COC(=O)c1c(-c2ccccc2Cl)noc1C | -8.0 | -2.0 | -29.8 | -2.0 | 0.0 | -3.0
Cc1nnc(NC(=O)Nc2cccc(Cl)c2)s1 | -8.0 | -8.0 | 22.7 | -4.0 | -22.0 | -5.0
O=[N+]([O-])c1ccc(-c2cnc(SC(c3ccccc3)c3ccccc3)[nH]2)cc1 | -5.0 | -12.0 | 9.7 | -5.0 | -10.0 | -8.0
CCc1c(C)nc(SCC(=O)N2CCCCC2C)[nH]c1=O (configuration not stated) | -2.0 | -5.0 | 11.9 | -4.0 | -9.0 | 1.0
CCCCn1c(SCC(=O)N2CCC(C)CC2)nc2ccsc2c1=O | -6.0 | -7.0 | 13.5 | -1.0 | -16.0 | -8.0
CCc1ccc(NC(=O)C(=O)NCCOc2ccccc2Cl)cc1 | -1.0 | -7.0 | -0.1 | 2.0 | -5.0 | 0.0
Cc1ccccc1-n1nc(CSc2nc3ccccc3[nH]2)c(-c2ccccc2)c1N | -4.0 | -4.0 | 39.9* | -4.0 | -2.0 | -2.0
